Laboratory results taken from PubChem BioAssay AID1159580 (chemical genetic matrix, 2015).
Among all 5,500 compounds or so, about 2,000 (36%) were called active. Another 18% or so got no clear call; they are omitted. Rule as the data show it: active = normalized growth mostly below about 0.91 (no sharp cut-off); inconclusive = no clear call, values can overlap the other calls; inactive = mostly above about 0.92. Some of the results follow.

Experiment: chemical genetic growth profiling, strain panel (AID 1159580);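 also: tested at 20 µM; growth read once vehicle control cultures reached saturation at 30 °C; 1 = growth at the plate median or of vehicle wells; lower values mean less growth of the strain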
Details: S. cerevisiae deletion strains, growth OD

Measured: normalized growth

COc1ccc(-c2coc3c(OC)c(OC)cc(OC)c3c2=O)cc1
inactive: locus YAL013W, strain DEP1, active compounds read low 0.977 | locus YBR021W, strain FUR4, active compounds read low 0.875 | locus YBR229C, strain ROT2, active compounds read low 0.998 | locus YCL029C, strain bik1, active compounds read low 1 | locus YDL035C, strain GPR1, active compounds read low 0.985 | locus YDL074C, strain BRE1, active compounds read low 0.961 | locus YDL101C, strain DUN1, active compounds read low 0.993 | locus YDL185W, strain tfp1, active compounds read low 0.992 | locus YDL192W, strain arf1, active compounds read low 0.991 | locus YDR101C, strain arx1, active compounds read low 0.983 | locus YDR150W, strain NUM1, active compounds read low 0.991 | locus YDR162C, strain NBP2, active compounds read low 0.893 | locus YDR318W, strain mcm21, active compounds read low 0.978 | locus YDR388W, active compounds read low 1.01 | locus YDR502C, strain sam2, active compounds read low 0.982 | locus YEL061C, strain CIN8, active compounds read low 1 | locus YER110C, active compounds read low 0.995 | locus YER155C, strain BEM2, active compounds read low 0.998 | locus YER167W, strain BCK2, active compounds read low 0.977 | locus YGL078C, strain dbp3, active compounds read low 1 | locus YGL086W, strain mad1, active compounds read low 0.974 | locus YGL248W, strain PDE1, active compounds read low 0.979 | locus YGR078C, strain PAC10, active compounds read low 0.94 | locus YGR135W, strain pre9, active compounds read low 0.969 | locus YGR252W, strain gcn5, active compounds read low 0.848 | locus YHR030C, strain SLT2, active compounds read low 0.997 | locus YHR079C, strain IRE1 (second series), active compounds read low 0.993 | locus YHR094C, strain hxt1, active compounds read low 0.996 | locus YHR129C, strain ARP1, active compounds read low 0.995 | locus YHR200W, strain rpn10, active compounds read low 0.985 | locus YIL066C, strain RNR3, active compounds read low 0.951 | locus YIL073C, strain SPO22, active compounds read low 0.973 | locus YIL125W, strain kgd1, active compounds read low 0.992 | locus YIR030C, strain dcg1, active compounds read low 1.01 | locus YJL095W, strain BCK1, active compounds read low 0.899 | locus YJL134W, strain LCB3, active compounds read low 1 | locus YJL168C, strain set2, active compounds read low 0.995 | locus YJL187C, strain SWE1 (second series), active compounds read low 0.971 | locus YJR043C, strain POL32, active compounds read low 0.964 | locus YJR075W, strain HOC1, active compounds read low 0.974 | locus YKL009W, strain mrt4, active compounds read low 0.981 | locus YKL068W, active compounds read low 1.02 | locus YKL085W, strain MDH1 (second series), active compounds read low 0.993 | locus YKL085W, strain MDH1, active compounds read low 0.993 | locus YKL190W, strain CNB1, active compounds read low 0.986 | locus YKR001C, strain vps1, active compounds read low 0.903 | locus YLR039C, strain RIC1, active compounds read low 0.928 | locus YLR058C, strain SHM2, active compounds read low 0.983 | locus YLR102C, strain apc9, active compounds read low 0.993 | locus YLR262C, strain YPT6, active compounds read low 0.904 | locus YLR268W, strain sec22, active compounds read low 0.952 | locus YLR330W, strain CHS5, active compounds read low 1 | locus YLR342W, strain FKS1 (second series), active compounds read low 0.924 | locus YLR371W, strain rom2, active compounds read low 0.993 | locus YLR418C, strain cdc73, active compounds read low 0.884 | locus YML016C, strain PPZ1, active compounds read low 1 | locus YML032C, strain rad52, active compounds read low 0.999 | locus YML124C, strain tub3, active compounds read low 0.994 | locus YMR078C, strain ctf18, active compounds read low 1.01 | locus YMR223W, strain ubp8, active compounds read low 0.994 | locus YMR307W, strain GAS1, active compounds read low 0.83 | locus YNL067W, strain RPL9B, active compounds read low 0.964 | locus YNL128W, strain TEP1, active compounds read low 0.998 | locus YNL153C, strain GIM3, active compounds read low 0.978 | locus YNL233W, strain BNI4, active compounds read low 0.914 | locus YNL250W, strain rad50, active compounds read low 1.02 | locus YNL271C, strain bni1, active compounds read low 1 | locus YNL298W, strain CLA4, active compounds read low 1.01 | locus YNL307C, strain MCK1, active compounds read low 0.968 | locus YNL322C, strain KRE1, active compounds read low 0.985 | locus YNR052C, strain pop2, active compounds read low 1.02 | locus YOL012C, strain htz1 1.15 | locus YOL147C, strain pex11, active compounds read low 0.982 | locus YOR061W, strain CKA2, active compounds read low 0.998 | locus YOR069W, strain VPS5, active compounds read low 1.01 | locus YOR136W, strain idh2, active compounds read low 0.987 | locus YOR144C, strain elg1, active compounds read low 0.991 | locus YOR184W, strain ser1, active compounds read low 0.938 | locus YOR316C, strain cot1, active compounds read low 0.999 | locus YPL055C, strain LGE1, active compounds read low 0.904 | locus YPL241C, strain CIN2, active compounds read low 0.995 | locus YPR119W, strain clb2, active compounds read low 0.987 | locus YPR141C, strain kar3, active compounds read low 1 | locus YPR163C, strain tif3, active compounds read low 0.985 | locus YPR167C, strain met16, active compounds read low 0.985 | strain wtn01, active compounds read low 0.972
